Measured values from ChEMBL document CHEMBL5308504, “Tm Shift (DSF) assay results for EUbOPEN Chemogenomics Library” (2023).

biological target: Bromodomain-containing protein 4 (Homo sapiens) (UniProt O60885); details: Compound concentration 20.0 uM, Protein concentration 2.0 uM, Result type QC Liability

Row | Compound | ΔTm
1 | O=C(O)CCCCCC[C@@H]1C(=O)NC(=O)N1CCC(O)C1CCCCC1 (stereo partly drawn) | -1.84 °C
2 | CN1CCN(c2ccnc(NCCc3ccccc3)n2)CC1 | -0.31 °C
3 | CN(CCCCCCC1=C(c2cc(F)cc(F)c2)CCCc2cc(O)ccc21)CCCCS(=O)(=O)CCCC(F)(F)F | 1.66 °C
4 | Cc1nc(-c2ccc(C(F)(F)F)cc2)sc1C(=O)NCc1ccc(OC(C)(C)C(=O)O)cc1 | -2.8 °C
5 | O=C(O)c1cc(-c2ccccc2)ccc1O | -1.31 °C
6 | Cc1ncsc1-c1ccc(CNC(=O)[C@@H]2C[C@H](O)CN2C(=O)[C@@H](NC(=O)C2(F)CC2)C(C)(C)C)c(OCCOc2ccc(CN3CCN(c4cc(-c5ccccc5O)nnc4N)CC3)cc2)c1 (relative stereo) | 14.5 °C
7 | C[C@H](CCC(=O)O)[C@H]1CC[C@H]2[C@@H]3CC[C@@H]4C[C@H](O)CC[C@]4(C)[C@H]3C[C@H](O)[C@]12C | -3.05 °C
8 | CN(C)C(=O)c1cc2cnc(Nc3ccc(N4CCN(CCCCNC(=O)COc5cccc6c5C(=O)N(C5CCC(=O)NC5=O)C6=O)CC4)cn3)nc2n1C1CCCC1 (stereo not drawn) | -0.39 °C
9 | O=C(Nc1cccc(Nc2nccc(Nc3cccc(C(F)(F)F)c3)n2)c1)C1CC1 | 1.77 °C
10 | CC(C)(C)NC(=O)c1cncn1C1CCN(c2ccc(-c3nnc(C(F)(F)F)o3)cn2)CC1 | -0.5 °C
11 | Cn1cc(NC(=O)c2ccc3nc4n(c3c2)CCCNC4=O)nc1C(=O)NC1CCCC1 | -1.16 °C
12 | CC1(C)CCC(CN2CCN(c3ccc(C(=O)NS(=O)(=O)c4ccc(NCC5CCOCC5)c([N+](=O)[O-])c4)c(Oc4cnc5[nH]ccc5c4)c3)CC2)=C(c2ccc(Cl)cc2)C1 | -1.82 °C
13 | CCOC(=O)c1cc2cc(-c3cc(C(=O)NCc4ccc(C(=O)O)cc4)nn3C)ccc2[nH]1 | -0.14 °C
14 | Cc1cn([C@H](C)CC#N)c(=O)c2cc(Cn3nc(C(F)F)cc3Cl)nn12 | -1.08 °C
15 | NC(=O)c1ccccc1Nc1nc(-c2ccc(N3CCOCC3)cc2)cc2ncccc12 | -2.32 °C
16 | COCCCS(=O)(=O)c1cc(C)c(-c2ccc(F)c3c2CC[C@H]3Oc2ccc3c(c2)OC[C@H]3CC(=O)O)c(C)c1 | -0.25 °C
17 | CC(C=CC1=C(C)CCCC1(C)C)=CC=CC(C)=CC(=O)O | -5.12 °C
18 | CC(=O)Nc1nc(C)c(S(=O)(=O)Nc2ccc(C(O)(C(F)(F)F)C(F)(F)F)cc2)s1 | -1.81 °C
19 | CN1CC(=O)N(C)c2cnc(Nc3ccc(NC(=O)Nc4cccc(C(=O)O)c4)cc3)nc21 | 0.02 °C
20 | Cc1cc(-c2ccnc(Nc3cnn(C)c3)n2)ccc1CNC(=O)N1CC(OC(C)C)C1 | -2.36 °C

Row | Compound | ΔTm
21 | CN1C(=O)c2c(nn(Cc3ccc(-c4cccc(F)n4)cc3)c2Nc2ccccc2)N2C1=N[C@@H]1CCC[C@@H]12 | 1.34 °C
22 | CCCS(=O)(=O)N[C@H]1C[C@@H](N(C)c2ncnc3[nH]ccc23)C1 | -0.54 °C
23 | CCc1ccc(-c2ncn(CC3(F)CCN(C)CC3)c2-c2ccnc3[nH]ccc23)nc1 | -2.66 °C
24 | CCOC(=O)Nc1ccc2c(c1)N(C(=O)CN(CC)CC)c1ccccc1CC2 | -1.53 °C
25 | CC(C)(C)OC(=O)CN1C(=O)c2c(OCC(=O)O)cccc2Oc2ccc(C(F)(F)F)cc21 | 0 °C
26 | CCCCCCC(Sc1nc(Cl)cc(NCc2ccc(-c3ccccc3)cc2)n1)C(=O)O (stereo not drawn) | -1.48 °C
27 | CNC(=O)c1ccc2c(c1)NC(=O)/C2=C(\Nc1ccc(CN2CCCCC2)cc1)c1ccccc1 | -3.03 °C
28 | O=C(O)c1ccc(CN2C[C@@H]3C[C@H]2CN3Cc2ccc(Oc3ccc(-c4ncco4)cc3)cc2)cc1 | -2.1 °C
29 | Cn1cc(-c2cnc3ccc4ccc(CS(=O)(=O)NCc5ccccn5)cc4c(=O)c3c2)cn1 | -1.72 °C
30 | CN(C)c1ccc(-c2cc3ncccc3c(OCCCCO)n2)cc1 | -2.64 °C
31 | Cc1cc2nc(N3CCC(C(=O)NC4CCCC4)CC3)n(C(C)C)c2cc1C | -0.57 °C
32 | O=C(NC1CCNCC1)c1n[nH]cc1NC(=O)c1c(Cl)cccc1Cl | -0.14 °C
33 | CNc1oc(-c2cccc3ccccc23)nc1C#N | -3.26 °C
34 | Cc1cc(-c2nc(-c3ccc(OC(F)(F)F)cc3)no2)nn1Cc1ccnc(N2CCN(C3CC3)CC2)c1 | 0.31 °C
35 | Cn1cc(-c2ccc(N(C(=O)NCc3ccccc3)[C@H]3CC[C@H](Nc4ccc(C#N)cn4)CC3)cc2)ccc1=O | -0.82 °C
36 | Cc1cccc(-c2nn3c(c2-c2ccnc4ccc(C(N)=O)cc24)CCC3)n1 | -2.31 °C
37 | Cc1cc(OC2CCS(=O)(=O)CC2)cc(C)c1-c1cccc(COc2ccc(C(=O)O)c(F)c2)c1 | -3.26 °C
38 | C[C@@H]1Cc2c([nH]c3ccccc23)[C@@H](c2c(F)cc(/C=C/C(=O)O)cc2F)N1CC(C)(C)F | 0.36 °C
39 | COc1cc2nc(-c3cc(F)ccc3O)nc(N[C@@H]3CNC[C@H]3C(C)(C)O)c2cc1OC | 1.15 °C

biological target: T1, Transcription intermediary factor 1-alpha (Homo sapiens) (UniProt O15164); details: Compound concentration 20.0 uM, Protein concentration 2.0 uM, Result type QC Liability
T1 sequence (whole entry): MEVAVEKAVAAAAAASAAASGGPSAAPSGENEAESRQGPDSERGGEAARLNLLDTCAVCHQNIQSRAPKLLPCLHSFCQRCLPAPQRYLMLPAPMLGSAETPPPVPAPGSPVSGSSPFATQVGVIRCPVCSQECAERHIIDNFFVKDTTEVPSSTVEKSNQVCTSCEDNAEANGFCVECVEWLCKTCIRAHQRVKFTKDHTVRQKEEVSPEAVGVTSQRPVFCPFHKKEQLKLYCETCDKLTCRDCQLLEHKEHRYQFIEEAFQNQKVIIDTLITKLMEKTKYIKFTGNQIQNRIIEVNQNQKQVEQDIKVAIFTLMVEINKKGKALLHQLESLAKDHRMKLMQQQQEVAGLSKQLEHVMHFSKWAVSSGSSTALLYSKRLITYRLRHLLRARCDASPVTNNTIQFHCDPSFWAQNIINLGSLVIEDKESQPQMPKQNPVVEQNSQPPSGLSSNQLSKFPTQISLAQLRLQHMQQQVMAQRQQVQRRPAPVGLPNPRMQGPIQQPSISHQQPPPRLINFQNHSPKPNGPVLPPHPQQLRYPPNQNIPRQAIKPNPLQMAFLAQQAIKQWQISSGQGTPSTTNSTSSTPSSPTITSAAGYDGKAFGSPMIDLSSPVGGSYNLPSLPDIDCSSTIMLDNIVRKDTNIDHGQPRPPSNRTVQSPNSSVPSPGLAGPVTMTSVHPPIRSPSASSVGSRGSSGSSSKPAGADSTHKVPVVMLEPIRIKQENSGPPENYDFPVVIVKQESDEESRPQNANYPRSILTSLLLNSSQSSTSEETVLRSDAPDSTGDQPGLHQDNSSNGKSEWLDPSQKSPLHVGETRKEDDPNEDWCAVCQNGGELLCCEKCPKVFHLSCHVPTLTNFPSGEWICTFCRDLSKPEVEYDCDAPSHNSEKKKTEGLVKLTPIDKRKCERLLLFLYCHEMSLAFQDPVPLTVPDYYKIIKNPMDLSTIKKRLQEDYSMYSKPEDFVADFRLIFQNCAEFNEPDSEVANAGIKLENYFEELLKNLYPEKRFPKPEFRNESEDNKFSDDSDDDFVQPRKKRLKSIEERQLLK

Row | Compound | ΔTm
40 | O=C(O)CCCCCC[C@@H]1C(=O)NC(=O)N1CCC(O)C1CCCCC1 (stereo partly drawn) | -0.56 °C
41 | CN1CCN(c2ccnc(NCCc3ccccc3)n2)CC1 | -0.99 °C
42 | CN(CCCCCCC1=C(c2cc(F)cc(F)c2)CCCc2cc(O)ccc21)CCCCS(=O)(=O)CCCC(F)(F)F | 1.21 °C
43 | Cc1nc(-c2ccc(C(F)(F)F)cc2)sc1C(=O)NCc1ccc(OC(C)(C)C(=O)O)cc1 | -1.73 °C
44 | O=C(O)c1cc(-c2ccccc2)ccc1O | -1.78 °C
45 | Cc1ncsc1-c1ccc(CNC(=O)[C@@H]2C[C@H](O)CN2C(=O)[C@@H](NC(=O)C2(F)CC2)C(C)(C)C)c(OCCOc2ccc(CN3CCN(c4cc(-c5ccccc5O)nnc4N)CC3)cc2)c1 (relative stereo) | 1.57 °C
46 | C[C@H](CCC(=O)O)[C@H]1CC[C@H]2[C@@H]3CC[C@@H]4C[C@H](O)CC[C@]4(C)[C@H]3C[C@H](O)[C@]12C | -3.23 °C
47 | CN(C)C(=O)c1cc2cnc(Nc3ccc(N4CCN(CCCCNC(=O)COc5cccc6c5C(=O)N(C5CCC(=O)NC5=O)C6=O)CC4)cn3)nc2n1C1CCCC1 (stereo not drawn) | -1.79 °C
48 | O=C(Nc1cccc(Nc2nccc(Nc3cccc(C(F)(F)F)c3)n2)c1)C1CC1 | 1.03 °C
49 | CC(C)(C)NC(=O)c1cncn1C1CCN(c2ccc(-c3nnc(C(F)(F)F)o3)cn2)CC1 | 0.46 °C
50 | Cn1cc(NC(=O)c2ccc3nc4n(c3c2)CCCNC4=O)nc1C(=O)NC1CCCC1 | -2.92 °C
51 | CC1(C)CCC(CN2CCN(c3ccc(C(=O)NS(=O)(=O)c4ccc(NCC5CCOCC5)c([N+](=O)[O-])c4)c(Oc4cnc5[nH]ccc5c4)c3)CC2)=C(c2ccc(Cl)cc2)C1 | -1.45 °C
52 | CCOC(=O)c1cc2cc(-c3cc(C(=O)NCc4ccc(C(=O)O)cc4)nn3C)ccc2[nH]1 | 0.44 °C
53 | Cc1cn([C@H](C)CC#N)c(=O)c2cc(Cn3nc(C(F)F)cc3Cl)nn12 | -1.23 °C
54 | NC(=O)c1ccccc1Nc1nc(-c2ccc(N3CCOCC3)cc2)cc2ncccc12 | -2.3 °C
55 | COCCCS(=O)(=O)c1cc(C)c(-c2ccc(F)c3c2CC[C@H]3Oc2ccc3c(c2)OC[C@H]3CC(=O)O)c(C)c1 | -0.22 °C
56 | CC(C=CC1=C(C)CCCC1(C)C)=CC=CC(C)=CC(=O)O | -4.24 °C
57 | CC(=O)Nc1nc(C)c(S(=O)(=O)Nc2ccc(C(O)(C(F)(F)F)C(F)(F)F)cc2)s1 | -0.92 °C
58 | CN1CC(=O)N(C)c2cnc(Nc3ccc(NC(=O)Nc4cccc(C(=O)O)c4)cc3)nc21 | -0.69 °C
59 | Cc1cc(-c2ccnc(Nc3cnn(C)c3)n2)ccc1CNC(=O)N1CC(OC(C)C)C1 | 0.22 °C

Row | Compound | ΔTm
60 | CN1C(=O)c2c(nn(Cc3ccc(-c4cccc(F)n4)cc3)c2Nc2ccccc2)N2C1=N[C@@H]1CCC[C@@H]12 | 0.8 °C
61 | CCCS(=O)(=O)N[C@H]1C[C@@H](N(C)c2ncnc3[nH]ccc23)C1 | -3.66 °C
62 | CCc1ccc(-c2ncn(CC3(F)CCN(C)CC3)c2-c2ccnc3[nH]ccc23)nc1 | -2.61 °C
63 | CCOC(=O)Nc1ccc2c(c1)N(C(=O)CN(CC)CC)c1ccccc1CC2 | -1.69 °C
64 | CC(C)(C)OC(=O)CN1C(=O)c2c(OCC(=O)O)cccc2Oc2ccc(C(F)(F)F)cc21 | 0.32 °C
65 | CCCCCCC(Sc1nc(Cl)cc(NCc2ccc(-c3ccccc3)cc2)n1)C(=O)O (stereo not drawn) | 0.51 °C
66 | CNC(=O)c1ccc2c(c1)NC(=O)/C2=C(\Nc1ccc(CN2CCCCC2)cc1)c1ccccc1 | -3 °C
67 | O=C(O)c1ccc(CN2C[C@@H]3C[C@H]2CN3Cc2ccc(Oc3ccc(-c4ncco4)cc3)cc2)cc1 | -1.06 °C
68 | Cn1cc(-c2cnc3ccc4ccc(CS(=O)(=O)NCc5ccccn5)cc4c(=O)c3c2)cn1 | -0.28 °C
69 | CN(C)c1ccc(-c2cc3ncccc3c(OCCCCO)n2)cc1 | -3.64 °C
70 | Cc1cc2nc(N3CCC(C(=O)NC4CCCC4)CC3)n(C(C)C)c2cc1C | -0.87 °C
71 | O=C(NC1CCNCC1)c1n[nH]cc1NC(=O)c1c(Cl)cccc1Cl | -1.34 °C
72 | CNc1oc(-c2cccc3ccccc23)nc1C#N | -0.7 °C
73 | Cc1cc(-c2nc(-c3ccc(OC(F)(F)F)cc3)no2)nn1Cc1ccnc(N2CCN(C3CC3)CC2)c1 | 0.28 °C
74 | Cn1cc(-c2ccc(N(C(=O)NCc3ccccc3)[C@H]3CC[C@H](Nc4ccc(C#N)cn4)CC3)cc2)ccc1=O | -1.6 °C
75 | Cc1cccc(-c2nn3c(c2-c2ccnc4ccc(C(N)=O)cc24)CCC3)n1 | -2.8 °C
76 | Cc1cc(OC2CCS(=O)(=O)CC2)cc(C)c1-c1cccc(COc2ccc(C(=O)O)c(F)c2)c1 | -2.6 °C
77 | C[C@@H]1Cc2c([nH]c3ccccc23)[C@@H](c2c(F)cc(/C=C/C(=O)O)cc2F)N1CC(C)(C)F | -0.62 °C
78 | COc1cc2nc(-c3cc(F)ccc3O)nc(N[C@@H]3CNC[C@H]3C(C)(C)O)c2cc1OC | -1.27 °C
